# Data published in ChEMBL document CHEMBL1157539, “Thousands of chemical starting points for antimalarial lead identification” (Nature, 2010).
# Assays:
# Type in all cases: functional
# Plasmodium falciparum [1] = test: GSK_TCMDC: Inhibition of Plasmodium falciparum 3D7 in whole red blood cells, using parasite LDH activity as an index of growth. Test compounds present at 2uM
# Plasmodium falciparum [2] = test: GSK_TCMDC: Inhibition of Plasmodium falciparum Dd2 in whole red blood cells, using parasite LDH activity as an index of growth. Test compounds present at 2uM
# HepG2 = test: GSK_TCMDC: Percent inhibition of human HepG2 cell line. Test compounds present at 10uM.
Structure (SMILES),Inhibition (Plasmodium falciparum [1]),Inhibition (Plasmodium falciparum [2]),Inhibition (HepG2)
COc1cc(NCCCNC(=O)c2cc3c(Cl)cc(Cl)cc3[nH]2)nc2ccccc12,100%,100%,96%
CC(C)(C)OC(=O)NCc1ccc(Nc2nnc(-c3cccc(OCC(=O)NCc4cc(C(F)(F)F)cc(C(F)(F)F)c4)c3)o2)cc1,90%,19%,32%
CCNc1cc(C(=O)N[C@@H](Cc2cccc(Cl)c2)[C@H](O)CNC(C)CCCC(C)C)cc(N2CCCCS2(=O)=O)c1.Cl (some centres not stated),98%,78%,7%
CC1(C)CCCN(c2ncc(-c3cccc(CNCc4ccccc4O)c3)cn2)C1,96%,82%,35%
CC(C)NCc1cccc(-c2ccc(NC(=O)c3ccc(C#N)cc3)cc2)c1.O=C(O)C(F)(F)F,99%,8%,15%
COc1ccc(Nc2ncc3c(-c4cccc(NC(=O)c5ccccc5)c4)c[nH]c3n2)cc1OC,100%,95%,54%
O=C(Nc1cccc(-c2cccc(-c3nc4ccccc4[nH]3)c2)c1)Nc1ccc(Cl)c(Cl)c1,100%,98%,78%
COc1ccc(-c2cnc(N)c(-c3ccc(O)c(OC)c3)c2)cn1,97%,98%,23%
COc1ccc2c(=O)c(I)c(C)[nH]c2c1,96%,96%,27%
CN(CCCCNC(=O)c1cc2ccccc2[nH]1)C1CC2(CCN(C(=O)OC(C)(C)C)CC2)c2ccccc21 (configuration not stated),86%,75%,12%
O=C(Nc1ccc(S(=O)(=O)N2CCCCC2)cc1)c1cc(-c2cc(Cl)ccc2O)n[nH]1,97%,87%,36%
O=C(NC1CC1)c1ccc(N2CCC(Cc3ccccc3)CC2)c([N+](=O)[O-])c1,96%,83%,12%
CCc1ccc(NC(=O)C=NNC(=N)N)cc1.O=S(=O)(O)O,100%,3%,13%
CS(=O)(=O)c1ccccc1CNC(=O)c1ccc(-c2ccc(-c3nc4cc(C(F)(F)F)ccc4[nH]3)s2)cc1,96%,76%,90%
Cc1cc(N[C@@H](Cc2ccccc2)C(=O)NCc2cccc(F)c2)nc(NCCCOC(C)C)n1.O=C(O)C(F)(F)F,100%,94%,10%
CS(=O)(=O)c1ccc(CCNCc2ccc(-c3ccc(CNC4CCN(Cc5ccccc5)CC4)cc3)nc2)cc1.O=C(O)C(F)(F)F,100%,100%,32%
COc1ccc(Nc2ncc3c(-c4cccc(NC(=O)Cc5cccc(F)c5)c4)c[nH]c3n2)cc1OC,100%,68%,24%
O=C(NCCCCCN1CCC(c2c[nH]c3ccccc23)CC1)c1ccc(Cl)c(Cl)c1,85%,10%,48%
COc1cc2c(cc1OC)CN(CCCCc1ccc(NC(=O)c3cc(Cl)cc(Cl)c3)cc1)CC2,95%,4%,21%
O=C(/C=C/c1ccc([N+](=O)[O-])cc1)N1CCC(NS(=O)(=O)c2cccc(C(F)(F)F)c2)CC1,94%,8%,0%

Structure (SMILES),Inhibition (Plasmodium falciparum [1]),Inhibition (Plasmodium falciparum [2]),Inhibition (HepG2)
CC(C)CNCc1cccc(-c2cccc(CN(CCCN3CCN(C)CC3)C(=O)Nc3ccccc3)c2)c1.O=C(O)C(F)(F)F,95%,76%,25%
Cc1cc(NCCC(=O)Nc2ccccc2)nc(NCCc2cccs2)n1.O=C(O)C(F)(F)F,99%,20%,26%
Cc1nc2ccccc2n1C1CC2CCC(C1)N2CCCC1(c2ccccc2)CCN(C(=O)OCc2ccccc2)CC1.O=CO (configuration not stated),90%,29%,46%
COc1cccc(CCc2nc3c(N4CCC(Cc5ccccc5)CC4)cccc3n2CC2CNCCO2)c1.O=C(O)C(F)(F)F (configuration not stated),94%,96%,4%
COc1ccc(CNC2CCN(C)CC2)cc1-c1ccc(S(=O)(=O)NCC2CCCO2)s1.O=C(O)C(F)(F)F (configuration not stated),95%,18%,18%
Nc1nc(N)c2cc(Sc3ccc4ccccc4c3)ccc2n1,95%,92%,66%
CS(=O)(=O)c1ccc2c(c1)CCN(CCC1CCC(NC(=O)C(=Cc3ccc(Cl)cc3Cl)c3ccc(-c4ccccc4)cc3)CC1)CC2 (configuration not stated),81%,16%,33%
O=C(Nc1ccc(-c2nc3ccccc3[nH]2)cc1)c1ccc(N2CCOCC2)c([N+](=O)[O-])c1,100%,28%,47%
O=C(O)C(F)(F)F.c1ccc(CN2CCC(NCc3ccc(-c4ccc(CNCc5cccnc5)cn4)cc3)CC2)cc1,97%,13%,0%
COc1cccc(NC(=O)NCCNc2ccnc(Nc3ccc(F)cc3)n2)c1,94%,1%,18%
CS(=O)(=O)CCNCc1nc(-c2ccc3c(Nc4ccc(Oc5ccccn5)cc4)ccnc3c2)cs1,100%,89%,9%
C=CCNS(=O)(=O)c1ccc(NC(=O)C(C)Oc2ccc([N+](=O)[O-])cc2)cc1 (configuration not stated),100%,100%,14%
Cc1cccc(NC(=O)c2ccc(C(=O)NC3CCN(CC4CCCCC4)CC3)cc2)c1.O=C(O)C(F)(F)F,95%,18%,14%
O=C(/C=C/c1ccc(Cl)c(Cl)c1)NCCCCCN1CCC(n2c(=O)[nH]c3ccccc32)CC1,97%,0%,38%
Br.CCCCCCCCn1c2c(c(=N)c3c1CCC3)CCC2,99%,93%,47%
NCc1ccc(CNCc2ccc(-c3ccc(-c4nc5cc(C(F)(F)F)ccc5[nH]4)s3)cc2)cc1.O=C(O)C(F)(F)F,95%,92%,34%
O=C(NC1CCN(Cc2ccsc2)CC1)c1ccc(-c2cccc(C(F)(F)F)c2)s1.O=C(O)C(F)(F)F,88%,3%,48%
CO/C(=C\C=C\c1cc2cc(Cl)c(Cl)cc2[nH]1)C(=O)NCCCN1CCN(c2cccc(O)c2)CC1,91%,100%,46%
CCN(CC)CCN(Cc1ccc(-c2ccc(C(F)(F)F)cc2)nc1)C(=O)Cn1c(SCc2ccc(F)cc2)nc(=O)c2sccc21.O=C(O)C(O)C(O)C(=O)O,96%,66%,43%
CN(C)CCCn1c(C(=O)OC(c2ccccc2)c2ccccc2)cc2cc(OCc3ccccc3)ccc21,82%,85%,12%

Structure (SMILES),Inhibition (Plasmodium falciparum [1]),Inhibition (Plasmodium falciparum [2]),Inhibition (HepG2)
Cc1[nH]c(C)c(-c2ccc(-c3ccccc3Cl)nc2)c(=O)c1Cl,98%,97%,0%
Cl.O=c1cc(NCCCNC2CCOc3c(I)cc(Cl)cc32)[nH]c2ccccc12 (configuration not stated),96%,48%,0%
COc1ccc(C(F)(F)F)cc1N1CCN(CCCCNC(=O)c2ccc(NC(=O)c3ccc(Cl)cc3)cc2)CC1,94%,1%,12%
CCc1cn2c3c(cc(C(=O)N[C@@H](Cc4cccc(Cl)c4)[C@H](O)CNC4CCCCC4)cc13)N(C)S(=O)(=O)CC2.O=CO,97%,98%,12%
COCCn1c(SC(C)C(=O)Nc2cc(C(F)(F)F)ccc2Cl)nc2ccccc2c1=O (configuration not stated),97%,95%,8%
Cl.O=C(Nc1ccccc1)c1cccc(Nc2nccc(Nc3ccc(Oc4ccccc4)cc3)n2)c1,98%,11%,6%
Cc1n[nH]c2ccc(-c3cc(OC[C@@H](N)Cc4ccccc4)cnc3-c3cc4ccccc4s3)cc12.O=C(O)C(F)(F)F,99%,68%,41%
Fc1ccc2[nH]c(-c3ccc(-c4ccc(CN5CCN(CCN6CCOCC6)CC5)cc4)cc3)nc2c1.O=C(O)C(F)(F)F,100%,100%,38%
O=C(NOCc1ccccc1)c1cc(Cl)ccc1O,83%,0%,2%
COc1ccc(Cn2c(=O)[nH]c3cc(C(=O)NC4CCN(Cc5ccccc5)CC4)ccc3c2=O)cc1,97%,45%,10%
O=C(/C=C/c1ccc(Cl)c(Cl)c1)NCCCCCN1CCCN(C(=O)Nc2ccc([N+](=O)[O-])cc2)CC1,97%,28%,32%
COc1ccc2nc(C)cc(Nc3ccc(Oc4ccc(Cl)c5ccccc45)c(Cl)c3)c2c1,100%,100%,83%
O=C(O)C(F)(F)F.Oc1ccc(CCNc2nc(NCc3ccc4cc(Cl)ccc4c3)nc(N3CCNCC3)n2)cc1,92%,38%,14%
O=C(CCc1c[nH]cn1)Nc1cccc(-c2ccc(-c3nc4ccccc4[nH]3)cc2)c1,100%,60%,24%
Cc1[nH]c(C)c(-c2ccc(Oc3cccc(Cl)c3)cc2)c(=O)c1Cl,99%,97%,40%
Cl.Oc1cc(-c2nc(-c3ccccc3)[nH]c2-c2ccncc2)ccc1Cl,96%,91%,64%
O=C(Nc1ccon1)c1cc(-c2cccnc2)nc2ccc(Br)cc12,99%,77%,7%
Cc1[nH]c(C)c(-c2ccc(C#Cc3ccc(F)cc3F)cc2)c(=O)c1Br,97%,98%,11%
O=C(Nc1ccc(C(F)(F)F)cc1)c1ccc(S(=O)(=O)NCC2CCCN(CC3CCCCC3)C2)cc1.O=C(O)C(F)(F)F (configuration not stated),93%,0%,44%
